# Measurements from PubChem BioAssay (NCATS).
# Calls of active or inactive are those of the source. Calls follow the shape of the full dose curve.
# Assay: qHTS drug screen for cell cycle checkpoint inhibitors in PARPi-resistant BRCA-mutant ovarian cancer cell lines. (AID 1963452)
# Details: PEO1/OlaR viability, CellTiter-Glo luminescence, 96 h; for Z-AUC: stronger effect = lower value
# From the text: Women's Malignancies Branch, Center for Cancer Research (CCR),
# National Cancer Institute (NCI), National Institutes of Health (NIH), Bethesda, MD
# Poly (ADP-ribose) polymerase inhibitors (PARPis) have changed the treatment paradigm in breast cancer gene (BRCA) - mutant high-grade serous ovarian carcinoma (HGSC). However, most patients eventually develop resistance to PARPis, highlighting an unmet need for improved therapeutic strategies. Using high-throughput drug screens, we identified ataxia telangiectasia and rad3-related protein/checkpoint kinase 1 (CHK1) pathway inhibitors as cytotoxic and further validated the activity of the CHK1 inhibitor (CHK1i) prexasertib in PARPi-sensitive and -resistant BRCA-mutant HGSC cells and xenograft mouse models. CHK1i monotherapy induced DNA damage, apoptosis, and tumor size reduction. We then conducted a phase 2 study (NCT02203513) of prexasertib in patients with BRCA-mutant HGSC. The treatment was well tolerated but yielded an objective response rate of 6% (1 of 17; one partial response) in patients with previous PARPi treatment. […] BRCA reversion mutation in previously PARPi-treated BRCA-mutant patients was not associated with resistance to CHK1i.
# Among others, 1082 oncology drugs, both approved and investigational, were prioritized based on their status in clinical trial development. […] Drugs with average Z-AUC values less than -1.0 in all three cell lines were classified as "hits" resulting in 151 oncology drug hits. The screen also confirmed cross-resistance between olaparib and other PARPis (rucaparib, niraparib, and talazoparib) in PARPi-resistant PEO1/OlaR and PEO4.
# [1] G. L. Lin, K. M. Wilson, M. Ceribelli, B. Z. Stanton, P. J. Woo, S. Kreimer, E. Y. Qin, X. Zhang, J. Lennon, S. Nagaraja, P. J. Morris, M. Quezada, S. M. Gillespie, D. Y. Duveau, A. M. Michalowski, P. Shinn, R. Guha, M. Ferrer, C. Klumpp-Thomas, S. Michael, C. McKnight, P. Minhas, Z. Itkin, E. H. Raabe, L. Chen, R. Ghanem, A. C. Geraghty, L. Ni, K. I. Andreasson, N. A. Vitanza, K. E.Warren, C. J. Thomas, M. Monje, Therapeutic strategies for diffuse midline glioma from high-throughput combination drug screening. Sci. Transl. Med. 11, (2019).
# [2] T. M. Yamamoto, A. McMellen, Z. L. Watson, J. Aguilera, R. Ferguson, E. Nurmemmedov, T. Thakar, G. L. Moldovan, H. Kim, D. M. Cittelly, A. M. Joglar, E. P. Brennecke, H. Wilson, K. Behbakht, M. J. Sikora, B. G. Bitler, Activation of Wnt signaling promotes olaparib resistant ovarian cancer. Mol. Carcinog. 58, 1770 - 1782 (2019).
# PROTOCOL TABLE (as described by Inglese J, Shamu CE and Guy RK. 2007)
# SEQUENCE No. (e.g., 1, 2, 3, etc.); […] (e.g., Cells, Incubation, Reagent, etc.); VALUE; DESCRIPTION.
# 1; Compounds; 20nL; 1536-well white tissue culture-treated plates.
# 2; Cells; 5 uL; PEO1, PEO4, and PEO1/OlaR cells at 600 cells per well.
# 3; Incubation; 96 hr; 37C, 95% humidity, 5% CO2.
# 4; Reagent; 3 uL; CellTiter-Glo (Promega).
# 5; Incubation; 15 min; room temperature.
# 6; Detection; Luminescence, PHERAstar (BMG Labtech) plate reader.
# NOTES (numbers refer to Sequence numbers above)
# 1. MIPE 5.0 compounds were acoustically dispensed by Echo Acoustic Liquid Handler (Beckman Coulter Life Sciences). Each compound was plated at an 11-point concentration range with 1:3 dilution. Bortezomib, a proteasome inhibitor (final concentration, 20 uM), was used as a positive.
# 2. PEO1, PEO4, and PEO1/OlaR were trypsinized and dispensed in 5 uLof growth medium using a Multidrop Combi dispenser at a density of 600 cells per well to allow compounds to be present during the exponential growth phase.
# 3. Plates were incubated for 96 hours at standard incubator conditions and covered by a stainless steel gasketed lid to prevent evaporation.
# 4. Three microliters of CellTiter-Glo (Promega) were added to each well.
# 5. Plates were incubated at room temperature for 15 min with a stainless-steel lid in place.
# 6. Luminescence readings were taken using PHERAstar (BMG Labtech). […]
# [1] = measured here: PEO1 parental Z-AUC
# Potency is read from the fitted curve at half-maximal effect.
SMILES,Potency,Z-AUC [1],Z-AUC (measured here: PEO4 Z-AUC),Z-AUC
O=c1[nH]c(=O)n([C@H]2C[C@H](O)[C@@H](CO)O2)cc1F,245 nM (active),-1.95,-1.41,
O=C1[C@H](CC[C@H](O)c2ccc(F)cc2)[C@@H](c2ccc(O)cc2)N1c1ccc(F)cc1,,1.08,1.08,1.11 (inactive)
C#C[C@]1(O)CC[C@H]2[C@@H]3[C@H](C)CC4=C(CCC(=O)C4)[C@H]3CC[C@@]21C,,-0.281,0.766,-1.06 (inactive)
CC(=O)O[C@]1(C(C)=O)CC[C@H]2[C@@H]3C=C(C)C4=CC(=O)CC[C@]4(C)[C@H]3CC[C@@]21C,,0.601,0.47,0.958 (inactive)
C=C[C@H]1CN2CC[C@H]1C[C@@H]2[C@@H](O)c1ccnc2ccc(OC)cc12,,-0.182,-0.0481,-0.544 (inactive)
Cc1ccc(O)c([C@H](CCN(C(C)C)C(C)C)c2ccccc2)c1,,-0.8,-0.815,-0.294 (inactive)
CCCCCCCCCCC[C@@H](C[C@@H]1OC(=O)[C@H]1CCCCCC)OC(=O)[C@H](CC(C)C)NC=O,,1.61,1.43,1.22 (inactive)
C#C[C@]1(O)CC[C@H]2[C@@H]3CCC4=CC(=O)CC[C@@H]4[C@H]3CC[C@@]21CC,,-0.819,-0.784,-1.07 (inactive)
CCCCCN=C(N)N/N=C/c1c[nH]c2ccc(OC)cc12,,-1.05,-1.17,-0.801 (inactive)
C#C[C@]1(O)CC[C@H]2[C@@H]3CCc4cc(OC)ccc4[C@H]3CC[C@@]21C,,0.901,1.32,1.12 (inactive)
Clc1cccc(C(c2ccc3nc[nH]c3c2)n2ccnc2)c1 (configuration not stated),,0.0386,0.19,-0.1 (inactive)
COc1cc([C@H]2Oc3cc([C@H]4Oc5cc(O)cc(O)c5C(=O)[C@@H]4O)ccc3O[C@@H]2CO)ccc1O,,1.29,0.956,1.43 (inactive)
Cc1ccc(-c2ncc(Cl)cc2-c2ccc(S(C)(=O)=O)cc2)cn1,,0.717,0.912,0.855 (inactive)
CCOC(=O)[C@H](CCc1ccccc1)N[C@@H](C)C(=O)N1[C@H](C(=O)O)C[C@@H]2CCC[C@@H]21,,-0.134,-0.409,-0.637 (inactive)
